According to PubChem BioAssay (Tox21):
Inconclusive results are not listed. Unmarked numbers belong to inactive results. Calls come from the whole dose curve. Positions of bridges follow the written chain, without caps; N, C: chain ends. Non-standard residues stand in square brackets, D forms with d. Residues, ends and D or L forms follow the SMILES beside them. hArg = N=C(N)NCCCC[C@H](N)C(=O)O; Mpa = O=C(O)CCS

Test: qHTS assay to identify small molecule agonists of the AP-1 signaling pathway - cell viability counter screen (AID 1159525); note: nearly all actives have a fitted effect of over 55% in size
Settings: ME-180 (cervical carcinoma) AP-1-bla cells viability, ATP luminescence, 5 h; series mostly up to 76.8 µM; viability change, negative = cytotoxic: at the top concentration
Source text: National Center for Advancing Translational Sciences [NCATS]
NIH Chemical Genomics Center [NCGC]
U.S. Environmental Protection Agency [EPA]
National Institutes of Environmental Health Sciences [NIEHS]
National Toxicology Program [NTP]
U.S. Food and Drug Administration [FDA]
Activator protein-1 (AP-1), a transcription factor, plays an important role in tumor genesis by regulating genes involved in cell proliferation, differentiation, apoptosis, and angiogenesis. AP-1 activity is induced by a complex network of signaling pathways that involves extracellular signals, such as growth factors. The AP-1 protein complex formed from c-Fos and c-Jun binding to the AP-1 response element results in transcriptional activation of genes containing such elements within their promoter.
Low molecular weight molecules have been discovered and developed to modulate various components of these signaling pathways, for example, MAP kinase inhibitors. However, many points of pathway modulation remain untested due to the lack of chemical probes making this signaling locus of general interest.
Using a beta-lactamase reporter-gene under control of the AP-1 response element, a cell-based assay [CellSensor(TM) AP-1-bla ME-180 developed by Invitrogen Corp.] was used to measure EGF-induced signaling. The Tox21 10K library compounds were measured for their ability to positively modulate the action of EC50 EGF on reporter gene activity. Compounds were screened in a 15-pt titration series in 1536-well format. The cytotoxicity of the Tox21 compound library against this cell line was tested in parallel by measuring the intra cellular ATP content in the same wells.
Tox21 Assay Protocol Summary:
2500 cells/5uL in Opti-MEM medium containing 0.5% dialyzed FBS, 0.1 mM NEAA, 1 mM sodium pyruvate and 10 mM HEPES was dispensed into 1536-well black wall/clear bottom plates using a Multidrop dispenser and cells were cultured at 37 degrees Celsius overnight. Next day 23 nL of compounds dissolved in DMSO, positive controls or DMSO were delivered to each well using a pin tool. The plates were incubated at 37 degrees Celsius for 5 hours. 1 uL of LiveBLAzerTM B/G FRET substrate (Solution A+B+C+D) was added to each well using a Flying Reagent Dispenser. After incubated at room temperature for 2.5 hours the plates were measured on an EnVision plate reader at Excitation 405nm, Emission1=460nm and Emission 2=530nm. The %Activity was determined from the ratio of 460nm/530nm.
After the plates were read for Beta-Lactamase assay on Envision; 3 ul Cell Titer Glo (Promega) was added to measure the cytotoxicity and the plates were then incubated at RT in dark for 30 min. The luminescence was read on ViewLux (Perkin Elmer, Shelton, CT) using 6 sec exposure. ViewLux data was expressed as relative luminescence units.
For primary data analysis, raw plate reads for each titration point were first normalized relative to […] EGF control (100%) and DMSO only wells (basal, 0%).
For primary data analysis for viability assay, raw plate reads for each titration point were first normalized Tetra n-octyl ammonium bromide control (-100%) and DMSO (control, 100%).

SMILES | viability change, negative = cytotoxic
O=[N+]([O-])c1c(Cl)cc(Cl)cc1Cl | -1.67%
CCC(=O)CC | -1.03%
COc1nc(N)nc2nc[nH]c12 | -6.52%
CCn1cc(C(=O)O)c(=O)c2cnc(N3CCCC3)nc21 | 0.489% [at 6.97 µM]
NC(=O)[C@@H]1CSSCCC(=O)N[C@@H](CCCCN=C(N)N)C(=O)NCC(=O)N[C@@H](CC(=O)O)C(=O)N[C@@H](Cc2c[nH]c3ccccc23)C(=O)N2CCC[C@H]2C(=O)N1 ([Mpa][hArg]GDWPC-NH2; disulfide 1-7) | -2% [at 35.3 µM]
CC1CC(=O)CC(C)(C)C1 (stereo not given) | 1.96%
CC(C)C1OCCN1CCOC(=O)NCCCCCCNC(=O)OCCN1CCOC1C(C)C (stereo not given) | 2.96%
O=C(CCCl)NCCc1ccccc1 | 3.35% [at 35.3 µM]
C#CCN[C@@H]1CCc2ccccc21 | 1.19% [at 35.3 µM]
O=C[O][Al]([O]C=O)[O]C=O | 1.69%
CC(=O)Nc1ccc(OC(=O)c2ccccc2OC(C)=O)cc1 | 1.99% [at 35.3 µM]
C[C@]12CCC(=O)C=C1CC[C@H]1[C@@H]3CC[C@](O)(C(=O)CO)[C@@]3(C)C[C@H](O)[C@@]12F | 0.458% [at 35.3 µM]
C=C(C)[C@@H]1CC=C(C)CC1 | 2.67%
CCC(C)OC(C)CC (stereo not given) | 14.2%
CC1=C(O)C(=O)C(C)O1 (stereo not given) | 2.4%
CN(C)CC/C=C1/c2ccccc2COc2ccc(CC(=O)O)cc21 | 0.757% [at 35.3 µM]
CC(=O)O[C@H]1C[C@@H]2CC[C@@]1(C)C2(C)C | 0.491%
COS(=O)(=O)O | -0.438%
O=C(O)[C@H](O)c1ccccc1 | -12.3% [at 35.3 µM]
C=CCN1C[C@H](C(=O)N(CCCN(C)C)C(=O)NCC)C[C@@H]2c3cccc4[nH]cc(c34)C[C@H]21 | 11.1% [at 35.3 µM]

SMILES | viability change, negative = cytotoxic
Cc1cc(C)c(C(=O)O)c(C)c1 | 11.4%
CCCSSCCC | 1.1%
CCN1CCCC1CN (stereo not given) | -1.29% [at 35.3 µM]
O=S(=O)(O)c1ccc2c(N=Nc3ccc(S(=O)(=O)O)c4ccccc34)c(O)c(S(=O)(=O)O)cc2c1 | 6.35% [at 6.97 µM]
CCOc1cccc(N)c1 | -3.55%
O=C1OCCO1 | 0.125%
Cc1ccc2c(c1)C(=O)c1ccccc1C2=O | -10.3%
O=C(O)CCCCCC(=O)O | -7.61%
CC(C)NCC(O)c1ccc2ccccc2c1 (stereo not given) | 2% [at 35.3 µM]
COC(C)(OC)OC | 1.23%
C=CC(=O)OCC1CCCO1 (stereo not given) | 2.97%
CC(C)c1ccc(C=O)cc1 | -1.08%
CCCC(CC)c1ccccc1 (stereo not given) | 2.03%
COc1ccc(CCO)cc1 | -13.8%
CC1(C)Cc2cccc(N)c2O1 | 6.56%
N#Cc1cscn1 | -0.816%
CC(C)=CCC[C@@](C)(O)[C@H]1CC=C(C)CC1 | -9.64% [at 35.3 µM]
CC(=O)c1cc(C)oc1C | 3.32%
C=Cc1ccc(C(C)(C)C)cc1 | -2.64%
CC(C)(CO)C(O)C(=O)NCCCO (stereo not given) | -6.77%
